This is an account of results in ChEMBL document CHEMBL1157539, “Thousands of chemical starting points for antimalarial lead identification” (Nature, 2010).

One may read the Inhibition as the relative decrease from the control value, in per cent. A lower Inhibition goes with a response near the control.

The first assay deals with Plasmodium falciparum. The assay is described as follows: GSK_TCMDC: Inhibition of Plasmodium falciparum Dd2 in whole red blood cells, using parasite LDH activity as an index of growth. Test compounds present at 2uM. It counts as functional.
`CCOC(=O)CNC(=O)c1cc(=O)c2ccccc2o1`: the Inhibition was 0%. `Nc1nc(N)c2cc(Sc3ccc4ccccc4c3)ccc2n1` displayed an Inhibition of 92%.

The molecule `NS(=O)(=O)c1cccc(-c2ccc3c(O)ncnc3c2)c1` came in with an Inhibition of 100%. Take `CCCc1cc(N2CCC(N3CCCC3)CC2)nc(Nc2ccc(Cl)cc2)n1`: the Inhibition is on record as 9%. On the same count and under the same terms, in the case of `CC(C)[C@H](NC(=O)c1ccc(O)c(-c2ccc(Cl)c(Cl)c2)c1)C(=O)NCCN(C)C` it was 1%. On the same count and under the same terms, then `COc1ccc2ncc(F)c(CCN3C4CCC3CC(NCc3cc5c(cn3)OCS5)C4)c2n1.Cl` (stereo not drawn), with 48%.

The next assay deals with HepG2. In words: GSK_TCMDC: Percent inhibition of human HepG2 cell line. Test compounds present at 10uM. It counts as functional.
On to `Nc1ccc2[nH]cc(C3CCN(CC4CCC(NC(=O)/C=C/c5ccc(Cl)c(Cl)c5)CC4)CC3)c2n1` (stereo not drawn), for which the Inhibition was determined as 18%. The same measure, in the same setting: in the case of `Cl.NC(=O)N1CCN(Cc2ccc(Br)cc2)CC1` it was 83%; in that of `Cc1ccccc1C1CCN(C2CCC(NC(=O)c3ccc(-c4cccs4)s3)CC2)CC1` (stereo not drawn), 58%; in that of `CC(=O)Nc1ncc(C(=O)Nc2cccc(-c3cccc(-c4nc5cccc(C)c5[nH]4)c3)c2)s1`, 15%. As for `CN(C)CCCOc1c(C(C)(C)C)cc(-c2cc(C(C)(C)C)c(OCCCN(C)C)c(C(C)(C)C)c2)cc1C(C)(C)C`, the Inhibition worked out at 25%. Consider `Cc1cc(N[C@@H](Cc2ccccc2)C(=O)NCCc2ccccc2)nc(NCc2ccccc2C)n1.O=C(O)C(F)(F)F`, for which the Inhibition is 37%.

Consider `CC1CN(Cc2ccccc2)CCN1c1ccc(NC(=O)c2ccc(F)cc2)cc1.O=C(O)C(F)(F)F` (stereo not drawn), for which the Inhibition worked out at 0%. Turning to `O=C(/C=C/c1ccc(Cl)c(Cl)c1)NCCCCCN1CCC(NC(=O)c2ccc3ccccc3c2)CC1`, the Inhibition was found to be 8%. Same read-out and setting: then `CN(C(=O)c1ccccc1)C1c2cc(C#N)ccc2OC(C)(C)C1O` (stereo not drawn), with 8%; and `Cn1cc(C2CCN(CCCCNC(=O)c3ccc(-c4ccc(C(F)(F)F)cc4)c(CO)c3)CC2)c2ccccc21`, with 67%. Still for that read-out and setting: in the case of `O=c1cc(NCCC(CNCCc2ccccc2)NCc2cc(Br)cc(Br)c2)[nH]c2ccccc12` (stereo not drawn) it was 3%; in that of `Cc1nc2c(c(O)c1Cl)-c1ccc(Oc3cccc(C(F)(F)F)c3)cc1C2=O`, 25%; in that of `COc1ccc(NC(=O)/C=C/c2ccc(Cl)c(Cl)c2)cc1N1CCN(C)CC1`, 23%.

The molecule `Cc1cccc2nc(-c3ccc(-c4cccc(NC(=O)NCc5cccc(F)c5)c4)cc3)[nH]c12` yielded an Inhibition of 27%. `O=C(O)C(F)(F)F.O=S(=O)(NCCN1CCCC1)c1ccc(-c2ccc(CNCc3ccc(F)cc3)cc2)cc1F` yielded an Inhibition of 40%.

The molecule `CCc1ccccc1N=C1c2c(cccc2[N+](=O)[O-])C(=O)C1C(C)=O` (stereo not drawn) had an Inhibition of 0%. `Cc1cccc2nc(-c3cccc(-c4cccc(CN5CCN(c6ccc(C#N)cn6)CC5)c4)c3)[nH]c12.O=C(O)C(F)(F)F` yielded an Inhibition of 11%. On the same count and under the same terms, then `CCN(CC)CCCn1c(N)c(-c2nc3ccccc3[nH]2)c2nc(C#N)c(C#N)nc21`, with 8%. The same measure, in the same setting: then `O=C(NCCN1CCCCC1)c1ccc(Nc2nccc(Nc3ccc(Oc4ccccc4)cc3)n2)cc1`, with 58%; and `Cc1ccc2[nH]c(Nc3ccc(Nc4nc5cc(C)ccc5[nH]4)c(C)c3)nc2c1`, with 12%. Still for that read-out and setting: in the case of `c1ccc(Oc2ccc(Nc3ccnc4cc(-c5ccc(CN6CCOCC6)o5)ccc34)cc2)nc1` it was 5%.

The molecule `Cc1[nH]c(C)c(-c2ccc(/C=C/c3ccccn3)cc2)c(=O)c1Cl` showed an Inhibition of 0%.

Regarding `Cc1ccc2nc(C)cc(NC(=O)Nc3ccc(N(C)C)cc3)c2c1`, the Inhibition stood at 12%.

On to `Clc1ccc(CNC2CCN(CC3CCCCC3)CC2)cc1.O=C(O)C(F)(F)F`, for which the Inhibition is reported as 12%. Same read-out and setting: then `COc1cc(NCCCCNc2ccc(Cl)c(Cl)c2)nc2ccccc12`, with 22%. In the case of `Cc1cc2c(cc1C(F)(F)F)N(C(=O)Nc1cc(OCCN(C)C)cc(C(F)(F)F)c1)CC2.Cl`, the Inhibition is reported as 16%. On the same count and under the same terms, in the case of `COc1cccc(OC2CCN(C(=O)c3cc(C(C)(C)C)nn3Cc3ccccc3)CC2)c1` it was 3%; in that of `O=C(Nc1cccc(OC2CCN(Cc3ccc(F)cc3)CC2)c1)c1ccc(C(F)(F)F)cc1.O=C(O)C(F)(F)F`, 28%; in that of `CNc1ccc(CNCc2cccc(-c3ccc(-c4nc5cccc(C)c5[nH]4)cc3)c2)cc1.O=C(O)C(F)(F)F`, 26%. Still for that read-out and setting: then `CCNc1cc(C(=O)N[C@@H](Cc2ccccc2)[C@H](O)CNCCCc2ccc(OC)cc2)cc(N2CCCC2=O)c1.O=C(O)C(F)(F)F`, with 4%. Still for that read-out and setting: in the case of `CCCCCCN1CCCN(Cc2ccc(C(=O)Nc3ccc(C(C)(C)C)cc3)cc2)CC1.O=C(O)C(F)(F)F` it was 53%; in that of `COc1ccc(Cl)cc1-c1nc(C(=O)NCCN2CCCCC2)c(C(C)C)s1.O=C(O)C(F)(F)F`, 14%.
